According to PubChem BioAssay (NCI):
The panel holds about 83,000 compounds, 20% with a hit somewhere; the sample as a whole holds those more often.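 Cells were grown in 96-well plates and exposed to the test compound at a single concentration for 48 hours; results are reported as percent growth, with values below 10 considered active.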 Values without a mark were called inactive. Calls of active or inactive are those of the source.

Test system: UO-31 renal
Assay: NCI-60 one-dose screen, 48 h (100 = growth as untreated, 0 = no growth, -100 = all killed)
Details: 10 µM

Structure (SMILES) | growth
COc1ccc(C(O)c2ccccc2)cc1 (stereo unspecified) | 81.9%
CC1CC(O)C2C3(C)CCCC2(COC3=O)C12CCC1(CCOC1=O)O2 (stereo unspecified) | 93.3%
c1ccc2c(c1)Sc1ccccc1S2 | 98.9%
Cc1ncc(C#N)c(N)n1 | 85.7%
CC(=O)Nc1cccc(Cl)c1C | 85.3%
NCCCN | 92.6%
CCCC(C)OCC(=O)O (stereo unspecified) | 86.6%
C#CC(C(C)C)N(CCO)CCCC (stereo unspecified) | 96.8%
O=C(O)/C=C/c1ccc2c(c1)CCC2 | 99.7%
CC1(C(=O)O)NC(C(=O)O)Cc2c1[nH]c1ccccc21 (stereo unspecified) | 79.5%
COc1cc(C2c3cc4c(cc3C3OC(=O)C2C3CO)OCO4)cc(OC)c1OC (stereo unspecified) | 38.2%
O=[N+]([O-])c1ccc(/C=C/C=C/c2ccccc2)c(Cl)c1 | 92.8%
COc1ccc(-c2cc3c(nn2)-c2ccccc2C3=O)cc1 | 89.7%
COc1cccc(/C=N/NC(=S)NC2CC3CCC2C3)c1O (stereo unspecified) | 21.8%
CCN(CC)CCCC(C)Nc1ccnc(/C=C/c2ccc(Cl)cc2)c1 (stereo unspecified) | -48.5% (active)
CC(=O)C1CCCCC1 | 92.8%
CC(=O)OCCO | 90.3%
O=C(/C=C/C(=O)c1ccccc1)c1ccccc1 | 97.6%
CC(=O)OCC1OC(OC2=C(CC=C(C)C)C(=O)c3ccccc3C2=O)C(OC(C)=O)C(OC(C)=O)C1OC(C)=O (stereo unspecified) | 38.6%

Structure (SMILES) | growth
O=C(/C(=N/O)c1ccccc1)c1ccccc1 | 87.9%
c1ccc(/C(=N\N=C(/c2ccccc2)c2cccs2)c2cccs2)cc1 | 71.2%
CC(C)=NNC(N)=S | 79.3%
CCn1c(=O)n(C)c2c(=O)n(C)c(=O)n(C)c21 | 87.4%
Cc1cccc(CO)c1 | 92.9%
O=C(O)c1cccc([N+](=O)[O-])c1 | 89.6%
O=C(O)COCC(=O)O | 91.4%
O/N=C/c1ccc(O)cc1O | 99%
CCOC(=O)C(O)C(O)C(=O)OCC (stereo unspecified) | 97.1%
O=C(O)CCCC(=O)O | 87%
C=C[Si](OC(C)=O)(OC(C)=O)OC(C)=O | 79.3%
Clc1ccc(-c2nnc(-c3cccc4ccccc34)o2)cc1 | 41.4%
O=C1C=C(Nc2ccc([N+](=O)[O-])cc2)c2ccccc2C1=O | 30%
CCN1C(=O)/C(=C/C=C/N(C)c2ccccc2)SC1=S | 94.2%
CC(=O)Cc1ccc(-c2ccccc2)cc1 | 84.8%
O=P(O)(O)OCC(O)CO (stereo unspecified) | 98.7%
Cc1ccc(C(O)C2CC2)cc1 (stereo unspecified) | 88.5%
c1cc[n+](C2c3ccccc3C([n+]3ccccc3)c3ccccc32)cc1 (stereo unspecified) | 61.8%
O=S(=O)(Cc1ccccc1)c1ccccc1 | 102%

Test system: TK-10 renal
Assay: as above
Details: 10 µM unless noted

Structure (SMILES) | growth
COc1ccc(C(O)c2ccccc2)cc1 (stereo unspecified) | 101%
CC1CC(O)C2C3(C)CCCC2(COC3=O)C12CCC1(CCOC1=O)O2 (stereo unspecified) | 114%
c1ccc2c(c1)Sc1ccccc1S2 | 99.4%
Cc1ncc(C#N)c(N)n1 | 109%
CC(=O)Nc1cccc(Cl)c1C | 95.5%
NCCCN | 107%
CCCC(C)OCC(=O)O (stereo unspecified) | 119%
C#CC(C(C)C)N(CCO)CCCC (stereo unspecified) | 107%
O=C(O)/C=C/c1ccc2c(c1)CCC2 | 107%
CC1(C(=O)O)NC(C(=O)O)Cc2c1[nH]c1ccccc21 (stereo unspecified) | 108%
COc1cc(C2c3cc4c(cc3C3OC(=O)C2C3CO)OCO4)cc(OC)c1OC (stereo unspecified) | 49.6%
O=[N+]([O-])c1ccc(/C=C/C=C/c2ccccc2)c(Cl)c1 | 121%
COc1ccc(-c2cc3c(nn2)-c2ccccc2C3=O)cc1 | 32.1%
COc1cccc(/C=N/NC(=S)NC2CC3CCC2C3)c1O (stereo unspecified) | 88.3%
CCN(CC)CCCC(C)Nc1ccnc(/C=C/c2ccc(Cl)cc2)c1 (stereo unspecified) | -38.8% (active)
CC(=O)C1CCCCC1 | 99.5%
CC(=O)OCCO | 114%
O=C(/C=C/C(=O)c1ccccc1)c1ccccc1 | 86.9%
CC(=O)OCC1OC(OC2=C(CC=C(C)C)C(=O)c3ccccc3C2=O)C(OC(C)=O)C(OC(C)=O)C1OC(C)=O (stereo unspecified) | 87.4%

Structure (SMILES) | growth
O=C(/C(=N/O)c1ccccc1)c1ccccc1 | 108%
c1ccc(/C(=N\N=C(/c2ccccc2)c2cccs2)c2cccs2)cc1 | 104%
CC(C)=NNC(N)=S | 113%
CCn1c(=O)n(C)c2c(=O)n(C)c(=O)n(C)c21 | 102%
Cc1cccc(CO)c1 | 108%
O=C(O)c1cccc([N+](=O)[O-])c1 | 110%
O=C(O)COCC(=O)O | 124%
O/N=C/c1ccc(O)cc1O | 102%
CCOC(=O)C(O)C(O)C(=O)OCC (stereo unspecified) | 102%
O=C(O)CCCC(=O)O | 120%
C=C[Si](OC(C)=O)(OC(C)=O)OC(C)=O | 105%
Clc1ccc(-c2nnc(-c3cccc4ccccc34)o2)cc1 | 95.3%
O=C1C=C(Nc2ccc([N+](=O)[O-])cc2)c2ccccc2C1=O | 80.4%
CCN1C(=O)/C(=C/C=C/N(C)c2ccccc2)SC1=S | 85.6%
CC(=O)Cc1ccc(-c2ccccc2)cc1 | 101%
O=P(O)(O)OCC(O)CO (stereo unspecified) | 110%
Cc1ccc(C(O)C2CC2)cc1 (stereo unspecified) | 116%
c1cc[n+](C2c3ccccc3C([n+]3ccccc3)c3ccccc32)cc1 (stereo unspecified) | 52%
O=S(=O)(Cc1ccccc1)c1ccccc1 | 102%
